Records with an inconclusive call do not appear. Activity calls are given as the source filed them. Rule for the calls: active = hit-call score of the fitted dose curve at least 0.9, where 1 is the maximum; inconclusive = response in the unintended direction; inactive = score below 0.9.

Our source for the outcome and AC50 values is PubChem BioAssay (EPA / NIEHS).

Test [1] has as its target Estrogen receptor (Homo sapiens) (UniProt P03372). Put plainly: OT_ER_ERaERa_0480: Odyssey Thera (OT) 8-hour HEK293T Protein-Complementation Assay for Estrogen Receptor-alpha/-alpha Homodimer (AID 2283351).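 Note: rise in fluorescence from reassembled reporter fragments on ERα LBD homodimer in nucleus or whole cell.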 The gist of the method: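 HEK293T cells stably expressing the human ERα ligand-binding domain (aa 310-547) as a homodimer PCA were dosed with compound for 8 h. Gain of fluorescence intensity versus DMSO vehicle was read by laser scanning cytometry.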

The target in test [2] is T1, Estrogen receptor (Homo sapiens) + Estrogen receptor beta (Homo sapiens) (UniProt P03372+Q92731). Put plainly: OT_ER_ERaERb_0480: Odyssey Thera (OT) 8-hour HEK293T Protein-Complementation Assay for Estrogen Receptor-alpha/-beta Heterodimer (AID 2283352). The gist of the method:
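Fluorescence intensity readout from a protein-fragment complementation reporter in HEK293T; ER-alpha/ER-beta LBD heterodimer. Dosing 8 h. Gain-of-signal fit relative to DMSO negative control; laser scanning cytometry of whole-well cell population.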

The target in test [3] is T1, Estrogen receptor (Homo sapiens) + Estrogen receptor beta (Homo sapiens). Put plainly: OT_ER_ERaERb_1440: Odyssey Thera (OT) 24-hour HEK293T Protein-Complementation Assay for Estrogen Receptor-alpha/-beta Homodimer (AID 2283356).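 Note: heteromer of ER alpha and ER beta binding domains; hits raise reporter fluorescence and both agonists and antagonists give an increase.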 Summed up: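 Readout: mean fluorescence intensity in nucleus (agonists) or nucleus plus cytoplasm (antagonists), read by laser scanning cytometer after 24 h compound exposure of HEK293T cells carrying ERα/ERβ LBD fragment-complementation constructs; DMSO baseline.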

For test [4], the target named is Androgen Receptor/SRC-1 Co-activator, AR (gene 367) (UniProt P10275). Put plainly: OT_AR_ARSRC1_0960: Odyssey Thera (OT) 16-hour HEK293T Protein-Complementation Assay for Androgen Receptor/SRC-1 Co-activator (AID 2283353).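 Note: actives raise the signal above DMSO so potency reflects increased AR and SRC-1 complex.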 Summed up:
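HEK293T cells stably expressing AR and SRC-1 fused to split Venus YFP fragments via (Gly4Ser)2 linkers were dosed for 16 h. Nuclear/cytoplasmic fluorescence ratio at 488 nm, ≥400 cells per image, fitted for gain of signal versus DMSO.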

The target is the same in test [5]. Put plainly: OT_AR_ARSRC1_0480: Odyssey Thera (OT) 8-hour HEK293T Protein-Complementation Assay for Androgen Receptor/SRC-1 Co-activator (AID 2283354).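 Note: hits raise the complementation signal above DMSO so AC50 marks enhancers.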 The protocol:
OT_AR_ARSRC1_0480 is a cell-based, single-readout assay that uses HEK293T, a human kidney cell line, with measurements taken at 8 hours after chemical dosing in a 384-well plate.OT_AR_ARSRC1_0480 is one of one assay component(s) measured or calculated from the OT_AR_ARSRC1_0480 assay. It is designed to make measurements of protein fragment complementation, a form of binding reporter, as detected with fluorescence intensity signals by Protein-fragment Complementation technology.Data from the assay component OT_AR_ARSRC1_0480 was analyzed into 1 assay endpoint. This assay endpoint, OT_AR_ARSRC1_0480, was analyzed in the positive analysis fitting direction relative to DMSO as the negative control and baseline of activity. Using a type of binding reporter, measures of receptor for gain-of-signal activity can be used to understand the binding at the pathway-level as they relate to the gene AR. Furthermore, this assay endpoint can be referred to as a primary readout, because the performed assay has only produced 1 assay endpoint. To generalize the intended target to other relatable targets, this assay endpoint is annotated to the nuclear receptor intended target family, where the subfamily is steroidal.
Protein-fragment complementation assay, or PCA, is a method for the identification and quantification of protein-protein interactions. In the PCA, the proteins of interest ("bait" and "prey") are each covalently linked to fragments of a third protein (e.g. DHFR, which acts as a "reporter"). Interaction between the bait and the prey proteins brings the fragments of the reporter protein in close proximity to allow them to form a functional reporter protein whose activity can be measured. The OT AR / SRC-1 assay assessed androgen receptor chemical interactions using a rapidly maturing, intensely fluorescent mutant of YFP known as Venus, rationally dissected into two separate fragments. […] Fusion constructs were transfected into HEK293T cells with a (Gly4Ser)2 linker between the AR/SRC-1 and YFP fragment genes to facilitate complementation when interacting proteins bring fragments into close proximity. The construct is stably expressed in HEK293T cells. […] Images were acquired on an Evotec Opera at 2 wavelengths (488 and 635nm), and the ratio of fluorescence in the nucleus relative to fluorescence in the cytoplasm (N/C Ratio) in the 488nm channel was calculated for a minimum of 400 cells per image. Both agonists and antagonists of the AR receptor induce nuclear translocation to varying degrees. […] The OT AR/SRC-1 assay was also run for 16 hours (see description for OT_AR_ARSRC1_0960).

Test [6] has as its target Retinoic acid receptor alpha (Homo sapiens) (UniProt P10276). Put plainly: NVS_NR_hRAR_Antagonist: NovaScreen (NVS) Nuclear Receptor Binding Assay for human Retinoic Acid Alpha Receptor Antagonism (RAR) (AID 2283358). The gist of the method:
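Cell-free TR-FRET binding assay with extracted human RARalpha in antagonist mode, read 2 h after dosing. Loss of signal was fitted relative to DMSO; the primary screen used 25 uM in duplicate, with concentration series on follow-up.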

Test [7] deals with human Peroxisome Proliferator-activated Receptor alpha (PPARa), PPARA (gene 5465) (UniProt Q07869). Briefly: NVS_NR_hPPARa: NovaScreen (NVS) Nuclear Receptor Binding Assay for human Peroxisome Proliferator-activated Receptor alpha (PPARa) (AID 2283359).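 Note: activity means loss of TR-FRET signal versus DMSO baseline.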 The gist of the method:
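Cell-free TR-FRET binding assay with extracted PPARα protein, read 1 h after dosing. Primary screen in duplicate at 25 uM, with actives retested in concentration series. Loss of signal versus DMSO.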

For test [8], the target named is rat Mineralocorticoid Receptor (MR), Nr3c2 (gene 25672) (UniProt P22199). Briefly: NVS_NR_rMR: NovaScreen (NVS) Nuclear Receptor Binding Assay for rat Mineralocorticoid Receptor (MR) (AID 2283355). The procedure:
NVS_NR_rMR is a biochemical, single-readout assay that uses extracted gene-proteins from Adrenalectomized rat brain supernatant in a tissue-based cell-free assay. Measurements were taken 24 hours after chemical dosing in a 96-well plate.NVS_NR_rMR is one of one assay component(s) measured or calculated from the NVS_NR_rMR assay. It is designed to make measurements of radioligand binding, a form of binding reporter, as detected with scintillation counting signals by Lysate-based radiodetection technology.Data from the assay component NVS_NR_rMR was analyzed into 1 assay endpoint. This assay endpoint, NVS_NR_rMR, was analyzed in the positive analysis fitting direction relative to DMSO as the negative control and baseline of activity. Using a type of binding reporter, loss-of-signal activity can be used to understand changes in the binding as they relate to the gene Nr3c2. Furthermore, this assay endpoint can be referred to as a primary readout, because the performed assay has only produced 1 assay endpoint. To generalize the intended target to other relatable targets, this assay endpoint is annotated to the nuclear receptor intended target family, where the subfamily is steroidal.
Binding assays used specific radioligands (tritiated, iodinated) with non-radioactive competitive displacement ligands in agonist or antagonist protocols (as indicated) and various reference compounds and inhibitors to titrate specific binding to receptors and transporters. Most enzyme assays (CYPs, kinases, phosphatases, proteases, HDACs) used recombinant protein and specific substrates (fluorescence mostly, some colorimetric and radioactive) and inhibitors, followed by a biochemical separation of substrate and product. All assays for the biochemical HTS were initially run in duplicate at a single concentration (10 uM for CYP450 assays and 25 uM for all others). […] Each assay was run with positive and negative controls, and concurrent controls on every plate. […]

Sequence of Androgen Receptor/SRC-1 Co-activator, AR (gene 367) (P10275 whole entry, looked up, the tested form may be a part): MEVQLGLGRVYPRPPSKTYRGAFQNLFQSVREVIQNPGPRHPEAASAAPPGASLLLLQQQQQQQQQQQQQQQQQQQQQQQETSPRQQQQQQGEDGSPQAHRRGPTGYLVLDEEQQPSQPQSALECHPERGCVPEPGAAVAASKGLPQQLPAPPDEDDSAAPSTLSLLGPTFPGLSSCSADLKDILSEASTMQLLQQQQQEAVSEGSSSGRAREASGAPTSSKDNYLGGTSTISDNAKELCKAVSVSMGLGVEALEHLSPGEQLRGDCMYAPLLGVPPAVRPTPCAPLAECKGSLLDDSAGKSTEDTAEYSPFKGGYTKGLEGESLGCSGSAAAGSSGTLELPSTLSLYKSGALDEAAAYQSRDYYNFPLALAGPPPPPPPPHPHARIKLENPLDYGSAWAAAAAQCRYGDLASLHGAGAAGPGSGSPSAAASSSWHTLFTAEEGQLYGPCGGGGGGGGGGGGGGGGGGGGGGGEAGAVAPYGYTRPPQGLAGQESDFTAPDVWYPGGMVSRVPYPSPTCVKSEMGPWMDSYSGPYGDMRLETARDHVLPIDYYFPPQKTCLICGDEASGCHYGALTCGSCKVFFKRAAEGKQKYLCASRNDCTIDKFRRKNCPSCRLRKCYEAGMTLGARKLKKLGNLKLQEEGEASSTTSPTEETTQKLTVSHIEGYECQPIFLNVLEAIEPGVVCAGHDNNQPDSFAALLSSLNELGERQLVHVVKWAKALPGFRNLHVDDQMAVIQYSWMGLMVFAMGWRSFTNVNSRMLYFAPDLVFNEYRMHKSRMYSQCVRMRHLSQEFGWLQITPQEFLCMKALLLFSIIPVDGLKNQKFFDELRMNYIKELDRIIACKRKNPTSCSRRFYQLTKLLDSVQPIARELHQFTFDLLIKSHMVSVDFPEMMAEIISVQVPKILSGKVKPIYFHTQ
Sequence of Estrogen receptor (Homo sapiens) (P03372 whole entry, looked up, the tested form may be a part): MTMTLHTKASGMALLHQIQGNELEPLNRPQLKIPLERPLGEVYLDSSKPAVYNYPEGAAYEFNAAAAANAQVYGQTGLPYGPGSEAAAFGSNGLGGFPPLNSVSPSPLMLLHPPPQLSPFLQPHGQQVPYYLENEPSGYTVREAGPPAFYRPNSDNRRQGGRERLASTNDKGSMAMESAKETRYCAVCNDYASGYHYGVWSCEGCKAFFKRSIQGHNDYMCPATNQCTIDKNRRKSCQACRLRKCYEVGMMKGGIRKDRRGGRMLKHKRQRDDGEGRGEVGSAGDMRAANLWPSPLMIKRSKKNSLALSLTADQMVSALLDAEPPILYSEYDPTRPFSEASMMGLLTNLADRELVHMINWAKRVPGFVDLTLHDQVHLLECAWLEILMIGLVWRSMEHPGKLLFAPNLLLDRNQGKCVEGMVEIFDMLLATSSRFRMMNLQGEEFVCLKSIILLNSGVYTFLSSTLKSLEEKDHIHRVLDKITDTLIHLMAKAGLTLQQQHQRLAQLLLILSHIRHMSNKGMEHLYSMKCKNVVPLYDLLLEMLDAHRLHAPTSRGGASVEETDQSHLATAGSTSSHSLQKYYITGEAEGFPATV
T1 sequence (P03372 whole entry, looked up, the tested form may be a part): as above
T1 sequence (Q92731 whole entry, looked up, the tested form may be a part): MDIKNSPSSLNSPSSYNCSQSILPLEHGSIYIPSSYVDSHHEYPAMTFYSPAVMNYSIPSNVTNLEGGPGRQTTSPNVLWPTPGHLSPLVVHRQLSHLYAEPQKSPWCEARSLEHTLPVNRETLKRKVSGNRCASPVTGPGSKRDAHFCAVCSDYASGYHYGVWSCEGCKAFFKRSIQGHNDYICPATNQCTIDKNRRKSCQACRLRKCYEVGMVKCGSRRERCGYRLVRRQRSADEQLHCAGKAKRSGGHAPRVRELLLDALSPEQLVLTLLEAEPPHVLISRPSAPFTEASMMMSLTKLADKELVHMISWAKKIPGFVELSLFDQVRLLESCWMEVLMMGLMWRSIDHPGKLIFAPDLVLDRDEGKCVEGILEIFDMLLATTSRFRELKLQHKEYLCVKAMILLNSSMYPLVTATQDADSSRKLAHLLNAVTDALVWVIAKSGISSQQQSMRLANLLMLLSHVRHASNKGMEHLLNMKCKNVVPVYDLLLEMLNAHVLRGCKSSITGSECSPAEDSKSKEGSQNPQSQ
Sequence of rat Mineralocorticoid Receptor (MR), Nr3c2 (gene 25672) (P22199 whole entry, looked up): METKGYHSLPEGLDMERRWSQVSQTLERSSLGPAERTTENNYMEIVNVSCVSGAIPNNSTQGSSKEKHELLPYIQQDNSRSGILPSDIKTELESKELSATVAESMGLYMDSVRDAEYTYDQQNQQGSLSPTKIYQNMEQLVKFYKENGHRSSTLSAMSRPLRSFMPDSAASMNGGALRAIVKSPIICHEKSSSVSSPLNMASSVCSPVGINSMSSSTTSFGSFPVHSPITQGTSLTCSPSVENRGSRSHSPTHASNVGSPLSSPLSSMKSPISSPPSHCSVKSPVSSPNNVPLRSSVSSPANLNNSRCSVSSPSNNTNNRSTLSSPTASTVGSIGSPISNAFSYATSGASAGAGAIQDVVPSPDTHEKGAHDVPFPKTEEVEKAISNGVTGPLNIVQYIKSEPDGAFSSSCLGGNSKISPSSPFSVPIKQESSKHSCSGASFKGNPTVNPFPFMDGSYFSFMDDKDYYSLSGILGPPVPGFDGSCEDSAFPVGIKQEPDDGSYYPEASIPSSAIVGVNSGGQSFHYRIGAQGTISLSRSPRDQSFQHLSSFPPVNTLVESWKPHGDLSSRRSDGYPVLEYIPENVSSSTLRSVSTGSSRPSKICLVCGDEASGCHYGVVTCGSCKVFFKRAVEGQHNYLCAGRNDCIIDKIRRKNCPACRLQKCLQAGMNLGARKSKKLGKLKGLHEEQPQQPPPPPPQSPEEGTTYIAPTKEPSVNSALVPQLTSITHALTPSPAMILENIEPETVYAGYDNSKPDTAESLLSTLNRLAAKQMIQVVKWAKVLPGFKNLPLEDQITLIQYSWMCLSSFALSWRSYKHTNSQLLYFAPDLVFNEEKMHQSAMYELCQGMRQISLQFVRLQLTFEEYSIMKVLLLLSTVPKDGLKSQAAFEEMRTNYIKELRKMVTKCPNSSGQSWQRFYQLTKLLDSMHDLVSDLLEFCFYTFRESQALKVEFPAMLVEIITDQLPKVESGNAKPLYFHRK
Sequence of human Peroxisome Proliferator-activated Receptor alpha (PPARa), PPARA (gene 5465) (Q07869 whole entry, looked up): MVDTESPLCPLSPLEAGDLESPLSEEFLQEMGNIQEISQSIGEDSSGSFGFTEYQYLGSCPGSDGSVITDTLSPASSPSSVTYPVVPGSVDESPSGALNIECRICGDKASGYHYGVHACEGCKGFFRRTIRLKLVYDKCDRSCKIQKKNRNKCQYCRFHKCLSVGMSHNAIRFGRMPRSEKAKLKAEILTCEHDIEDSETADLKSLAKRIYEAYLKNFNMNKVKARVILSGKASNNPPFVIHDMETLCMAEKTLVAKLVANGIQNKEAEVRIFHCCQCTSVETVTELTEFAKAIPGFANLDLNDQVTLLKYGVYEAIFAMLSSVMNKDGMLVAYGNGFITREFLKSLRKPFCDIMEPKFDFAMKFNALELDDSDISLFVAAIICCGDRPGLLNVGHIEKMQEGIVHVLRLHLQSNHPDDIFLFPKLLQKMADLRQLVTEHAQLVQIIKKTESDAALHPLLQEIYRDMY
Sequence of Retinoic acid receptor alpha (Homo sapiens) (P10276 whole entry, looked up): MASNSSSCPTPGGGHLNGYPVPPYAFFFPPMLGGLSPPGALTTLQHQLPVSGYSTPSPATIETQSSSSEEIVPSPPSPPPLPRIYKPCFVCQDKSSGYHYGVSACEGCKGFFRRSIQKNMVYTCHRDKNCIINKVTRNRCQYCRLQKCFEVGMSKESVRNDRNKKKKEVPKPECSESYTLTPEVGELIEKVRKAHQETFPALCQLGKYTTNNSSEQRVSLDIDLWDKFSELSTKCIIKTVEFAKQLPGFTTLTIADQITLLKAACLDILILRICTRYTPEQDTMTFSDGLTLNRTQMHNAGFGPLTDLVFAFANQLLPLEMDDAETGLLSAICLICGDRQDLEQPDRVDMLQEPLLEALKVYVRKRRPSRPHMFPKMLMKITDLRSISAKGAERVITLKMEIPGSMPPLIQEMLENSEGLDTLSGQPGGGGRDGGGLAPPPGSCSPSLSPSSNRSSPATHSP

Regarding `Cc1ccc(N/N=c2\c(=O)cc/c(=N/Nc3ccc(S(=O)(=O)O)cc3)c2=O)c(C)c1`, the result in test [1], in test [2] and in test [3] was inactive.

In the case of `O=S1(=O)OC(c2ccc(O)cc2)(c2ccc(O)cc2)c2ccccc21`, the compound was classed as inactive in test [1], in test [2] and in test [3].

As for `CC1=CC[C@H]2C[C@@H]1C2(C)C`, the compound was called inactive in test [1], in test [2] and in test [3].

Take `Cc1cc(C)c(C(=O)O)c(C)c1`: the outcome in test [1], in test [2] and in test [3] was inactive.

Turning to `Oc1ccc(Cl)cc1Cc1cc(Cl)ccc1O`, the outcome in test [1] and in test [6] was inactive. The AC50 in test [2] is 11.9 µM (active); in test [4] it was 29.6 µM (active); in test [5], 55.5 µM (active); in test [3], 11.9 µM (active); in test [7], 14 µM (active).

`CCCCCc1ccc(Cl)cc1`: the result in test [1] was inactive.

Consider `C1CN(SSN2CCOCC2)CCO1`, for which the result in test [1] was inactive.

As to `c1ccc2c(c1)ccc1cc3c(ccc4ccccc43)cc12`, the compound was called inactive in test [1].

Consider `CC(C)=CCC[C@H](C)CCO`, for which the result in test [1], in test [2], in test [4], in test [5] and in test [3] was inactive.

Turning to `CCCCCCCOC(=O)CCC`, the compound was classed as inactive in test [1], in test [2], in test [8] and in test [3].

With `CC(C)C1=CC2=CC[C@@H]3[C@](C)(CCC[C@@]3(C)C(=O)O)[C@H]2CC1`, the call in test [1] was inactive.

As to `C1=Cc2ccccc2C1`, the compound was called inactive in test [1].

In the case of `C=C1C2CCC(C2)C1(C)C` (stereo not given), the outcome in test [1], in test [2] and in test [3] was inactive.

Take `CCCCOCCOC(=O)COc1nc(Cl)c(Cl)cc1Cl`: the result in test [1] was inactive.

As for `CC(C)c1ccc2cc(C(C)C)ccc2c1`, the outcome in test [1], in test [2], in test [4], in test [5] and in test [3] was inactive.

Regarding `CC=C1CC2C=CC1C2` (stereo not given), the compound was called inactive in test [1], in test [2] and in test [3].

With `COC(=O)c1c(C)cc(O)c(C)c1O`, the call in test [1] was inactive. Also, the AC50 in test [2] is 50.4 µM (active); in test [3], 61.8 µM (active).

On to `Cn1c([N+](=O)[O-])cnc1COC(N)=O`, for which the outcome in test [1], in test [2] and in test [3] was inactive.

`O=C1CCCC1`: the compound was classed as inactive in test [1], in test [2] and in test [3].

Turning to `NC(CO)(CO)CO`, the compound was called inactive in test [1].

On to `CC(C)(C)c1ccc(N)cc1`, for which the compound was called inactive in test [1], in test [2] and in test [3].

On to `O=c1cc(-c2ccccc2)oc2ccccc12`, for which the compound was classed as inactive in test [1], in test [2], in test [4] and in test [5]. In addition, the AC50 in test [3] was 57.3 µM (active).

On to `CCCc1ccc(OC)cc1`, for which the outcome in test [1], in test [2], in test [4], in test [5] and in test [3] was inactive.

On to `CC(C)(C)c1ccc(-c2ccc(C(C)(C)C)cc2)cc1`, for which the result in test [1], in test [2], in test [5] and in test [3] was inactive. Besides, the AC50 in test [4] is 77.8 µM (active).

On to `CCCCCCCCCCOS(=O)(=O)O`, for which the result in test [1] was inactive.

As for `CC(=O)[C@H]1[C@H](C#N)C[C@H]2[C@@H]3CC=C4C[C@@H](O)CC[C@]4(C)[C@H]3CC[C@@]21C`, the outcome in test [1], in test [2] and in test [3] was inactive.

As to `O=C(O)CCCC[C@@H]1SC[C@@H]2NC(=O)N[C@@H]21`, the call in test [1], in test [2] and in test [3] was inactive.

As to `CCOC(=O)Cc1cccc2ccccc12`, the compound was classed as inactive in test [1] and in test [3]. Further, the AC50 in test [2] was 61.7 µM (active).

Turning to `CC1=NN(c2cc(S(=O)(=O)O)ccc2Cl)C(=O)C1N=Nc1ccccc1` (stereo not given), the compound was called inactive in test [1], in test [2] and in test [3].

`O=C(OCC1CCC2OC2C1)C1CCC2OC2C1` (stereo not given): in test [1], the AC50 is 12.1 µM (active).

As for `CN(C)c1ccc(C(=N)c2ccc(N(C)C)cc2)cc1`, the AC50 in test [1] is 59.1 µM (active); in test [3], 18.4 µM (active). The result in test [2] was inactive.

As to `O=C(c1ccccc1)C1CCC1`, the compound was called inactive in test [1], in test [2] and in test [3].

With `CCCCCCC1(C)CCC(=O)O1` (stereo not given), the result in test [1] was inactive.

With `OC1CCCCCCCCCCC1`, the compound was called inactive in test [1].

For orientation: AC50 means the concentration at which the activity in the assay is half-maximal.
